# Values joined by “and” are separate entries in the source; they are usually repeats but may differ in a detail not shown here. Identical values can stand only once. Counter-ions that a name gives are not always drawn. About 620 (11%) of roughly 5,800 compounds showed activity. For the sample, actives were picked, then their nearest neighbours and some compounds at random. A number with no mark means an inactive call.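 Rule for the calls: active = score above a cut-off or among the top three wells of a plate; in these data no inactive exceeds 0.85.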
# Test system: primary human hepatic stellate cells (donor 1)
# Experiment: scaled lipid accumulation score (0 = DMSO-like, 1 = nortriptyline-like); higher = stronger HSC inactivation (lipid re-accumulation), active = hit call of the paper
# Conditions: 48 h
# [1] = library stock concentration: 10 mM
# [2] = library stock concentration: 3.33 mM
# [3] = library stock concentration: 1 mM
# [4] = library stock concentration: 5.9 mM
structure (smiles),measurement,setting,value
"NC(Cn1oc(=O)[nH]c1=O)C(=O)O (single isomer, unassigned; (+)) [(+)-Quisqualic acid]",scaled lipid accumulation score,[1],≤ 0
CN1C[C@H](CNC(=O)OCc2ccccc2)C[C@@H]2c3cccc4c3c(cn4C)C[C@H]21 [Metergoline] [listing 1 of 3 here],scaled lipid accumulation score,[1],0.893 (active)
CN1C[C@H](CNC(=O)OCc2ccccc2)C[C@@H]2c3cccc4c3c(cn4C)C[C@H]21 [Metergoline] [listing 2 of 3 here],scaled lipid accumulation score,[1],0.653
CN1CC(CNC(=O)OCc2ccccc2)C[C@H]2c3cccc4c3c(cn4C)CC21 (stereo partly drawn) [Metergoline],scaled lipid accumulation score,[1],1.05 (active)
CC[C@@H](CO)NC(=O)[C@@H]1C=C2c3cccc4c3c(cn4C)C[C@H]2N(C)C1 [Methysergide],scaled lipid accumulation score,library stock concentration: 5.7 mM,≤ 0
CO[C@]12C[C@@H](COC(=O)c3cncc(Br)c3)CN(C)[C@@H]1Cc1cn(C)c3cccc2c13 [Nicergoline],scaled lipid accumulation score,,≤ 0
same,scaled lipid accumulation score,[1],0.682 and 0.399
CN1C[C@H](CNC(=O)OCc2ccccc2)C[C@@H]2c3cccc4c3c(cn4C)C[C@H]21 [Metergoline] [listing 3 of 3 here],scaled lipid accumulation score,,1.06 (active)
CC[C@@H](CO)NC(=O)[C@@H]1C=C2c3cccc4c3c(cn4C)C[C@H]2N(C)C1 [Methysergide maleate],scaled lipid accumulation score,[1],0.458 and 0.048
CCOC(=O)CN1C(=O)CC(C[C@@H](O)C2C[C@@H](C)C[C@H](C)C2=O)CC1=O (stereo partly drawn) [Cycloheximide-N-ethylethanoate],scaled lipid accumulation score,library stock concentration: 13.6 mM,≤ -0.021
Cc1cc([C@@H]2CCCN2C)on1 [ABT-418 hydrochloride],scaled lipid accumulation score,[1],≤ 0
CCOc1ccccc1-n1c(C(C)N2CCN(C(=O)COc3ccc(Cl)cc3)CC2)nc2ccccc2c1=O (stereo not drawn) [Erastin],scaled lipid accumulation score,[2],≤ -0.009
same,scaled lipid accumulation score,[1],0.473
"C[N+]1(C)CCc2cc3c(cc2C1C1OC(=O)c2c1ccc1c2OCO1)OCO3 (single isomer, unassigned; (-)) [(-)-Bicuculline methobromide]",scaled lipid accumulation score,[1],≤ 0
O=C(O)/C=C/CO [trans-4-Hydroxycrotonic acid],scaled lipid accumulation score,[1],0.003
CCCCCCCC/C=C\CCCCCCCC(=O)Nc1ccccc1 [Oleyl Anilide],scaled lipid accumulation score,[3],0.024
CS(=O)(=O)Nc1ccc(Cc2noc(-c3ccc4[nH]cc(CCN)c4c3)n2)cc1,scaled lipid accumulation score,[1],≤ 0
COc1ccc(CCN2CCC(Nc3nc4ccccc4n3Cc3ccc(F)cc3)CC2)cc1 [Astemizole] [listing 1 of 3 here],scaled lipid accumulation score,,1 (active)
COc1ccc(CCN2CCC(Nc3nc4ccccc4n3Cc3ccc(F)cc3)CC2)cc1 [Astemizole] [listing 2 of 3 here],scaled lipid accumulation score,[1],0.907 (active)
COc1ccc(CCN2CCC(Nc3nc4ccccc4n3Cc3ccc(F)cc3)CC2)cc1 [Astemizole] [listing 3 of 3 here],scaled lipid accumulation score,library stock concentration: 4.4 mM,0.824 and 0.409
same,scaled lipid accumulation score,[1],0.475
COc1ccc(C(=O)c2c(C)n(CCN3CCOCC3)c3ccccc23)cc1 [Pravadoline],scaled lipid accumulation score,library stock concentration: 5.3 mM,≤ -0.006
CC(=O)N[C@H]1[C@@H](O[C@@H]2O[C@H](CC(O)[C@H]3O[C@@H](n4ccc(=O)[nH]c4=O)[C@H](O)[C@@H]3O)[C@H](O)[C@H](O)[C@H]2NC(=O)/C=C/CC(C)C)O[C@H](CO)[C@@H](N)[C@@H]1O (stereo partly drawn) [Tunicamycin],scaled lipid accumulation score,library stock concentration: 7 mM,0.058
CN1CC[C@@]2(C)c3cc(OC(=O)Nc4ccccc4)ccc3N(C)[C@@H]12 [Phenserine],scaled lipid accumulation score,[1],0.339
NCCc1ccccn1,scaled lipid accumulation score,[1],≤ 0
CCCCCCC(=O)CCCCCC/C=C/C[C@@H](O)[C@H](O)[C@@](N)(CO)C(=O)O [Myriocin],scaled lipid accumulation score,[3],0.023
O[C@H]1[C@H]2[C@H](O)CCCN2C[C@H]1O [swainsonine],scaled lipid accumulation score,library stock concentration: 28.9 mM,0.01
"Clc1ccc(N2CCN(Cc3c[nH]c4ncccc34)CC2)cc1 [L-745,870 trihydrochloride]",scaled lipid accumulation score,[1],0.37
"Cl.Clc1ccc(N2CCN(Cc3c[nH]c4ncccc34)CC2)cc1 [L-745,870 hydrochloride]",scaled lipid accumulation score,[1],0.902 (active)
CC1=CC(=O)C2=C(C)C[C@H](O)[C@@H]3[C@H](OC(=O)[C@H]3C)[C@H]12 [Austricine hydrate],scaled lipid accumulation score,,≤ 0
CCCCC[C@@H](/C=C/C=C\CCCCCCCC(=O)O)OO,scaled lipid accumulation score,library stock concentration: 100 uM,≤ -0.021
CO[C@@H]1C=C2CCN(C)[C@@H]2C2c3cc4c(cc3C(=O)OC21)OCO4 (stereo partly drawn) [Ungerine nitrate],scaled lipid accumulation score,,≤ 0
CCCCCCC(=O)O[C@H]1CC[C@H]2[C@@H]3CC(=O)C4=CC(=O)CC[C@]4(C)[C@H]3CC[C@]12C [6-keto Testosterone Enanthate],scaled lipid accumulation score,[3],0.048
O=C1Nc2ccc(Cl)cc2C(c2ccccc2Cl)=NC1O (stereo not drawn) [Lorazepam],scaled lipid accumulation score,[1],≤ 0
Oc1ccc2c3c1O[C@H]1c4[nH]c5c(c4C[C@@]4(O)[C@@H](C2)N(CC2CC2)CC[C@]314)C[C@@]1(O)[C@H]2Cc3ccc(O)c4c3[C@@]1(CCN2CC1CC1)[C@H]5O4 [nor-Binaltorphimine dihydrochloride],scaled lipid accumulation score,[1],≤ -0.055 and ≤ 0
O=C1CC[C@@]2(O)[C@H]3Cc4ccc(O)c5c4[C@@]2(CCN3CC2CC2)[C@H]1O5 [Naltrexone hydrochloride dihydrate],scaled lipid accumulation score,,≤ 0
O=C1CC[C@@]2(O)[C@H]3Cc4ccc(O)c5c4[C@@]2(CCN3CC2CC2)[C@H]1O5 [Naltrexone HCl],scaled lipid accumulation score,[2],≤ 0
same,scaled lipid accumulation score,[4],≤ -0.006
same,scaled lipid accumulation score,[1],0.025
Cl.Oc1ccc2c3c1O[C@H]1c4[nH]c5ccccc5c4C[C@@]4(O)C(C2)N(CC2CC2)CCC314 (stereo partly drawn) [Naltrindole hydrochloride],scaled lipid accumulation score,[1],1.1 (active)
Oc1ccc2c3c1O[C@H]1c4[nH]c5ccccc5c4C[C@@]4(O)[C@@H](C2)N(CC2CC2)CC[C@]314 [Naltrindole],scaled lipid accumulation score,[1],0.713
Oc1ccc2c3c1O[C@H]1c4[nH]c5ccccc5c4C[C@@]4(O)[C@@H](C2)N(CC2CC2)CC[C@]314 [Naltrindole HCl],scaled lipid accumulation score,library stock concentration: 4.8 mM,0.264
O=C1/C(=C/c2ccccc2)C[C@@]2(O)[C@H]3Cc4ccc(O)c5c4[C@@]2(CCN3CC2CC2)[C@H]1O5 [BNTX maleate salt hydrate],scaled lipid accumulation score,[1],≤ -0.006
O=C(O)/C=C\C(=O)O.O=C1/C(=C/c2ccccc2)C[C@@]2(O)C3Cc4ccc(O)c5c4[C@@]2(CCN3CC2CC2)[C@H]1O5 [BNTX maleate],scaled lipid accumulation score,[1],0.851 (active)
Cl.Oc1ccc2c3c1O[C@H]1c4[nH]c5ccccc5c4C[C@@]4(O)C(C2)N(CC2CC2)CC[C@]314 [Naltrindole hydrochloride],scaled lipid accumulation score,[1],1.33 (active)
O=C1CC[C@@]2(O)[C@H]3Cc4ccc(O)c5c4[C@@]2(CCN3CC2CC2)[C@H]1O5 [Naltrexone hydrochloride],scaled lipid accumulation score,[4],0.019
same,scaled lipid accumulation score,[1],≤ -0.045 and ≤ -0.027
C=C(C)CN1CC[C@@]23c4c5ccc(O)c4O[C@H]2c2[nH]c4ccccc4c2C[C@]3(O)C1C5 [SDM25N hydrochloride],scaled lipid accumulation score,[1],0.625
